A selection: hits, their analogues and other compounds. The true share with any hit is near 11%.
PNC assembly inh = perinucleolar compartment assembly inhibition; activity change (PNC), negative = inhibition, % at 10 µM; PC3M PTB-GFP, PNC prevalence imaging, 16 h; hits give low values; 140,000 tested, 3.1% active;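 active = readout at or below -70, meaning at least 70% loss of cells showing the perinucleolar compartment, a nuclear body marking cancer cells; inconclusive = readout between -30 and a set limit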
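Read-out is percentage of cells bearing a perinucleolar compartment, from automated 20x imaging of fixed, Hoechst-stained PC3M PTB-GFP cells. Cells were seeded 4 h, then exposed 16 h to compound (23 nl of library stock) in duplicate plates.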
IMPase Li cell = membrane-permeable IMPase blocker, potentiated with lithium. AID 1457. 210,000 tested, 0.35% active. CHO-M1 cells, IP1 TR-FRET (IP-One), carbachol + lithium. Potency, µM (top dose mostly 59.4 µM), actives largely listed as inhibitors; active = well fitted curve in the direction sought with a large enough effect; inconclusive = small, poorly fitted or top-dose-only effect, or another doubt; inactive = no such curve, though single readings can be large; an effect the other way counts as inactive or inconclusive;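 note: IP1 builds up when IMPase is blocked and the TR-FRET signal falls; nearly all actives have a fitted effect of over 50% in size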
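IP1 accumulation measured by competitive TR-FRET in lysed CHO-M1 cells after 30 min compound exposure at 37C, with a small lithium addition to potentiate weak responses. Hill-equation AC50 from ratio and donor-channel data.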
ALDH1A1 block = blocks purified human ALDH1A1 activity; Potency, µM (doses to about 75.3 µM), most hits filed as inhibitors; AID 1030; Purified ALDH1A1, NADH fluorescence, propionaldehyde substrate; 220,000 tested, 7.3% active
IMPase inh = cell-permeable inhibitors of inositol monophosphatase (IMPase) | P97697 | CHO-M1 cells, IP1 accumulation, HTRF TR-FRET ratio | inhibition (IP1 accumulation), % at 46.1 µM | 120,000 tested, under 10 active; active = well fitted curve in the direction sought with a large enough effect in the signal ratio, not every such curve was filed as active; inconclusive = small, poorly fitted or top-dose-only effect, or a change in a side signal; inactive = no such curve, though single readings can be large or run the other way; the % refers to the signal ratio;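 note: cells stimulated with carbachol in lithium chloride buffer; higher means more IMPase inhibition seen as more IP1 and lower FRET ratio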
Target sequence (P97697 whole entry, looked up): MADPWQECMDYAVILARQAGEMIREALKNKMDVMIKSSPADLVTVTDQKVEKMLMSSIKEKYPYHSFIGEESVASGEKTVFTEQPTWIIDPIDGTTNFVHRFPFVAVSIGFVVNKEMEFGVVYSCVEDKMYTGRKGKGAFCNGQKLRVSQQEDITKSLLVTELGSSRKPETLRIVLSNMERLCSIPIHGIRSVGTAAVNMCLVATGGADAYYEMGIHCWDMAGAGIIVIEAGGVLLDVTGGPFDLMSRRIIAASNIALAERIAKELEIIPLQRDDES
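In this qHTS, compounds (final up to 46 uM) act on CHO-M1 cells that are then activated through the M1 receptor with carbachol, in pH 7.4 buffer containing 50 mM LiCl, for 30 min. IP1 accumulation is quantified by the IP-One immunoassay.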
HPGD block = blocks human HPGD enzyme activity. purified HPGD, NADH fluorescence kinetic, PGE2 substrate. 150,000 tested, 4.3% active. Potency, µM, usual class: inhibitors. P15428
Target sequence (P15428 whole entry, looked up): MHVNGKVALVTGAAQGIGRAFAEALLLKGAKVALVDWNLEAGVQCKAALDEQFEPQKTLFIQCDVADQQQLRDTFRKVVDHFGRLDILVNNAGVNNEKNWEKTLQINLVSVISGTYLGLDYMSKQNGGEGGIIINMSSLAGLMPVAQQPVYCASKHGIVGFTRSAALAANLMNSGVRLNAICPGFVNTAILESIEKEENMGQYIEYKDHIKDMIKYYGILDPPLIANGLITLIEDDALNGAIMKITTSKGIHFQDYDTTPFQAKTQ
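20 nM HPGD preincubated 15 min at room temperature with compound in 50 mM Tris-HCl pH 8, 0.01% Tween 20. Started with 1 mM NAD+ and 30 uM prostaglandin E2; NADH fluorescence (360/450 nm) read 5 times over 30-s intervals, last minus first.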
12-hLO inh = blocks human 12-lipoxygenase activity. P18054. purified 12-hLO, xylenol orange hydroperoxide absorbance. Potency, µM (top dose mostly 57.1 µM), hits mostly inhibitors. 150,000 tested, 0.12% active; active = well fitted curve in the direction sought with a large enough effect; inconclusive = small, poorly fitted or top-dose-only effect, or another doubt; inactive = no such curve, though single readings can be large; an effect the other way counts as inactive or inconclusive; note: nearly all actives have a fitted effect of over 55% in size
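Hydroperoxide formation by human 12-lipoxygenase from 40 uM arachidonic acid was followed colorimetrically via ferric-xylenol orange complex, using the 573/405 nm absorbance ratio. Enzyme concentration was 150 nM, with 30 min reaction at room temperature.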
Hits are given with their value; – = inactive; ? = inconclusive; · = no result given; ! = not active in a repeat; [ ] = remark or other dose. Unless noted, calls come from the whole dose curve; as a rule, active = well fitted inhibition curve with a large enough effect (not every such curve was filed as active); inconclusive = small, poorly fitted or top-dose-only effect, or another doubt; inactive = no such curve, though single readings can be large or run the other way.

SMILES	PNC assembly inh	IMPase Li cell	ALDH1A1 block	IMPase inh	HPGD block	12-hLO inh
Cc1[nH]c(=S)c(C#N)c(-c2ccco2)c1C(=O)N(C)C	·	–	28µM	·	·	·
Clc1ccc(-c2nnc3sc(Cc4cccs4)nn23)cc1	–	–	22µM	–	–	–
O=c1c(Br)c(N2CCCCC2)cnn1-c1ccccc1	·	–	–	·	·	·
CN(CC(=O)O)Cc1oc(CO)cc(=O)c1O	·	–	–[13.5 µM]	·	–	–[11.4 µM]
O=C(c1ccc(Cl)cc1)C1CCCN(Cc2cnn(-c3ccccc3)c2)C1 (configuration not stated)	·	–	–	·	·	·
CC(C)(N=NC(C)(C)C(=N)N)C(=N)N	·	–	31.6µM!	·	–	–[11.4 µM]
Cc1ccc(C(=O)N2NC(c3ccc(F)cc3)C3C(=O)N(c4ccc(C)c(C)c4)C(=O)C32)cc1 (configuration not stated)	-90	–	–	·	?	–
CC(=O)c1cc(F)c(N2CCN(C(=O)C(C)(C)C)CC2)cc1C	–	–	16µM	–	–	–
COc1ccc(N2C(=O)CSC23C(=O)N2CCCc4cccc3c42)cc1 (configuration not stated)	–	–	11.2µM	–	–	–
CCOC(=O)CNC(=S)n1cnc(N)n1	·	–	32µM	·	·	·
COc1ccc(CN(C(=O)c2nsc(Cl)c2Cl)C(C(=O)NC2CCCCC2)c2ccc(OC)cc2)cc1 (configuration not stated)	–	–	7.1µM	–	–	–
COc1ccc(C(=O)C2CCCN(C(=O)c3noc4c3CCCC4)C2)cc1F (configuration not stated)	·	–	3.55µM	·	·	·
O=C(Nc1ccc(N2CCOCC2)cc1)C1CC(O)CN1S(=O)(=O)c1ccc(Cl)cc1 (configuration not stated)	·	–	–	·	·	·
COCOc1ccc(Br)cc1C(=O)/C=C\c1ccc2c(c1)OCO2	·	·	–[13.5 µM]	·	·	·
Oc1ccc(/C=N/NC(=S)N2CCOCC2)cc1	·	–	14.1µM	·	·	·
COc1ccc(C2NC(=O)C(C#N)=C(S)N2c2cccc(C)c2)cc1OC (configuration not stated)	·	–	?	·	·	·
CCCCC/C=C\C/C=C\C/C=C\CCCCCCC(=O)NCCCC(=O)O	·	–	–	·	–	–
CC(C)=C1C(=O)NN(c2cccc(Cl)c2)C1=O	–	–	–	·	7.9µM	–
NC(=S)Nc1cccc2cccnc12	–	–	–	–	–	–
CC(=O)NN1C(=O)/C(=C/c2ccc(C(C)C)cc2)SC1=S	?	–	4µM	·	–	–
COc1ccc(-c2coc3ccc(OC4OC(COC(C)=O)C(OC(C)=O)C(OC(C)=O)C4OC(C)=O)c(OC(C)=O)c3c2=O)cc1 (configuration not stated)	·	–	–	–	–	–
C(=C\c1ccco1)/C=N/n1cnnc1	?	–	3.16µM	–	31.6µM	–
CCC1=NN2C(=N)/C(=C\c3cccn3-c3cccc(Cl)c3)C(=O)N=C2S1	·	–	1.8µM	·	·	·
NNC(=O)c1cc2c(s1)CCCCCC2	–	–	0.355µM	–	–	–
Cc1ccc(C(=O)Nc2ncc(Cc3ccc(SC(F)F)cc3)s2)cc1	-82.4	–	–	–	–	–
SMILES	PNC assembly inh	IMPase Li cell	ALDH1A1 block	IMPase inh	HPGD block	12-hLO inh
CC1(C)CC(NC(=O)C23CCC(C)(/C(=N/O)C2)C3(C)C)CC(C)(C)N1 (configuration not stated)	-118.3	–	–	–	–	–
Cc1ccc(N=C2NC(=O)CS2)c(C)c1	–	–	–	–[1.84 µM]	–	–
CCCOc1ccc(C(=O)Nc2ccc(-c3cc4ccccc4oc3=O)c(C)c2)cc1	·	·	·	–	·	·
Cc1noc(C)c1C(=O)N1CCC2(CC1)CCN(c1ccncc1)CC2	·	–	?	·	?	–
O=C(CCCn1c2ccccc2c(=O)c2ccccc21)Nc1ccc(F)cc1Cl	·	·	·	–	·	·
COc1ccccc1N=c1oc2c(OC)cccc2cc1C(=O)NCc1ccco1	?	·	?	–	·	–
COc1ccc(-c2nc3c(c4c2C[C@H](c2ccccc2)OC4)CN(C(=O)NCc2ccco2)CC3)c(C)c1	·	–	1.78µM	·	–	–[11.4 µM]
S=c1[nH]nc(-c2cccnc2)n1C1CCCCC1	–	–	–	–	–	–
O=C1[C@@H]2C(c3cccnc3)=NO[C@@H]2C(=O)N1c1ccc(Br)cc1	·	·	7.9µM	·	·	·
Cc1ccc(C(=O)COC(=O)c2cc(-c3ccccc3)nc3ccccc23)cc1C	·	·	·	–	·	·
COc1ccc(-c2nnc(SCc3cccc(C)c3)n2N)cc1	–	–	–	–	–	–
O=C(NNC(=O)C1CC2CCC1C2)c1sc2ccccc2c1Cl (configuration not stated)	–	–	25.1µM	–	–	–
COc1ccc(-c2nc3c(c4c2C[C@H](c2ccccc2)OC4)CN(S(=O)(=O)c2ccc(NC(C)=O)cc2)CC3)c(C)c1	·	–	0.45µM	·	–	–[11.4 µM]
COC(=O)C1=C(O)/C(=C\c2ccc(CNS(=O)(=O)c3ccc(Cl)cc3)o2)N=C1C	–	–	–	·	–	?
O=C(NCc1ccccc1)c1nc2c(nnn2Cc2cccc(Cl)c2)c(=O)[nH]1	–	–	–	–	2.51µM	–
CSc1ccc(/C=C2/C(C)=C(CC(=O)O)c3cc(F)ccc32)cc1	·	–	–	·	–	–[0.00818 µM]
O=C(C[n+]1ccc2ccccc2c1)c1ccc2ccc3ccccc3c2c1	·	–	?	·	–	–[11.4 µM]
CC(C)CC(NC(N)=O)C(=O)NCCc1ccc(Cl)cc1 (configuration not stated)	·	–	–	·	·	·
CC(=O)N1CCC2(CCCN(Cc3cc(C(F)(F)F)cc(C(F)(F)F)c3)C2)CC1	·	–	–	·	–	–
CCn1c2ccccc2c2cc(CN3CCN(Cc4cc(OC)ccc4O)CC3)ccc21	·	–	35µM	·	·	·
CCOC(=O)c1c(NC(=O)CN2CCCCC2)sc(CN(C)C)c1-c1ccccc1	·	–	–	·	·	·
C/C(Cc1ccccc1)=N\NC(=O)CCCCCC(=O)N/N=C(\C)Cc1ccccc1	–	–	11µM	–	–	–
NC(=O)NCc1cccs1	·	–	–	·	·	·
O=C1c2ccccc2C(=O)c2c(O)ccc(O)c21	·	–	–	·	–	·
CCOc1ccccc1NC(=O)CN(c1ccc(C)cc1)S(=O)(=O)c1c(C)noc1C	-132	–	–	–	–	–
SMILES	PNC assembly inh	IMPase Li cell	ALDH1A1 block	IMPase inh	HPGD block	12-hLO inh
CC(=O)N(C[C@@H](C)C(=O)O)c1c(I)cc(I)c(N)c1I	·	–	–	–	–	–
Nc1ncc(Br)cc1S(=O)(=O)NCCC(=O)N1CCN(c2ccccn2)CC1	-113	–	?	·	–	–
O=S1(=O)N=C2CCCCCN2C(c2ccc(F)cc2)N1 (configuration not stated)	·	–	–	·	·	·
O=C(NCCc1ccc(Cl)cc1)c1nnc(Cc2ccc(Cl)cc2Cl)o1	·	·	·	–	·	·
COc1ccc(-n2c(-c3ccc(Br)cc3)c[n+]3c2SC(C)C3)cc1 (configuration not stated)	·	–	–	·	·	·
O=C(CS(=O)(=O)c1ccccc1)c1ccc2c(c1)OCCO2	?	–	?	–	?	–
CCOC(=O)c1sc(=S)n(CC)c1N	–	–	–	–	–	–
CNC(=O)[C@H]1O[C@@H](n2cnc3c(N)ncnc32)[C@H](O)[C@@H]1O	·	–	–	·	·	·
COc1cc(OC)cc(C(=O)N[C@H](C(=O)Nc2nc3ccc(S(C)(=O)=O)cc3s2)C(C)C)c1	·	–	–	·	·	·

Screening results (PubChem BioAssay)
